In PubChem BioAssay (NCI) one finds growth data, which are given here for eight compounds.

Among the test systems are NCI-H23 lung; NCI-H226 lung; NCI-H322M lung; HOP-62 NSCLC; NCI-H460 lung; HOP-92 NSCLC; NCI-H522 lung; A549/ATCC NSCLC; 786-0 renal; COLO 205 colon; DU-145 prostate; K-562 leukemia; MALME-3M melanoma; MDA-MB-231 breast; RXF 393 renal; SF-268 CNS; SF-295 CNS; UACC-257 melanoma; M14 melanoma; SF-539 CNS.
Common to all, as to experiment: NCI-60 one-dose screen, 48 h (100 = growth as untreated, 0 = no growth, -100 = all killed)
Common to all, as to settings: 10 µM unless noted

Compounds without any hit were thinned out: in the full panel of roughly 83,000, 20% have a hit.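 A percent growth of 40 corresponds to 60% growth inhibition; 0 means no net growth; -100 means all cells died. Active threshold: below 10.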 Values without a mark were called inactive. The source made the active and inactive calls.

For the compound `O=C(CCCN1CCOCC1)Nc1ccc(Cn2nnc3c2C(=O)c2nnn(Cc4ccc(NC(=O)CCCN5CCOCC5)cc4)c2C3=O)cc1`, the growth in the assay with NCI-H23 lung is -6.94% (active); with NCI-H226 lung, 97.8%; in the assay on NCI-H322M lung it was 21%; in the assay on HOP-62 NSCLC, 73.9%; in the assay with NCI-H460 lung it was 22.4%; in the assay on HOP-92 NSCLC it was -20.9% (active). Also, the growth is -34.9% (active) in the assay with NCI-H522 lung; 83.8% in the assay with A549/ATCC NSCLC; 101% with 786-0 renal; -70.5% (active) in the assay with COLO 205 colon; 82.3% in the assay with DU-145 prostate; 20.9% in the assay with K-562 leukemia. Further, the growth in the assay on MALME-3M melanoma is -74.3% (active); in the assay with MDA-MB-231 breast it was 5.78% (active); in the assay with RXF 393 renal, 84.5%; in the assay with SF-268 CNS it was 23.4%; with SF-295 CNS, 79.3%; with UACC-257 melanoma, -88% (active). The growth in the assay on M14 melanoma is 60.6%.

Take `COc1cc(NCCCCN=C(N)N)c2ncccc2c1`: the growth was 13.9% in the assay on NCI-H23 lung; 98.9% in the assay with NCI-H226 lung; 73.5% in the assay with NCI-H322M lung; 80.9% in the assay with HOP-62 NSCLC; 104% in the assay with NCI-H460 lung; 68.8% with HOP-92 NSCLC. The growth with NCI-H522 lung was -9.41% (active); in the assay with A549/ATCC NSCLC it was 86.8%; in the assay with 786-0 renal it was 91.6%; in the assay with COLO 205 colon it was 82.6%; with DU-145 prostate, 108%; in the assay with K-562 leukemia, 84.6%. Moreover, the growth with MALME-3M melanoma was 13.6%; in the assay on MDA-MB-231 breast, 63.5%; in the assay on RXF 393 renal it was 112%; in the assay with SF-268 CNS it was 30.4%; in the assay with SF-295 CNS, 87%; in the assay with UACC-257 melanoma, 102%. Besides, in the assay with M14 melanoma, the growth was 96.5%.

Take `COc1ccc(CN(c2ccc(C)cc2)C2OC(=O)c3ccccc32)cc1OC` (stereo unspecified): the growth was 106% with NCI-H23 lung; 91.1% with NCI-H226 lung; 99.6% in the assay with NCI-H322M lung; 106% in the assay with HOP-62 NSCLC; 101% in the assay with NCI-H460 lung; 91.3% in the assay with HOP-92 NSCLC. Also, the growth with NCI-H522 lung was 97.2%; in the assay on A549/ATCC NSCLC it was 88.3%; in the assay with 786-0 renal it was 98.5%; in the assay on COLO 205 colon, 138%; in the assay on DU-145 prostate it was 115%; with K-562 leukemia, 99.6%. Further, the growth with MALME-3M melanoma was 104%; in the assay with MDA-MB-231 breast, 117%; in the assay with RXF 393 renal, 104%; in the assay on SF-268 CNS, 113%; in the assay with SF-295 CNS, 100%; in the assay on UACC-257 melanoma, 95%. For the same compound, the growth in the assay on M14 melanoma was 110%.

Regarding `COc1ccc(-c2csc(NC(=O)CN3CCN(c4cc5c(cc4F)c(=O)c(C(=O)O)cn5C4CC4)CC3)n2)cc1`, the growth was 9.73% (active) in the assay on NCI-H23 lung; 16% in the assay with NCI-H226 lung; 17.1% in the assay on NCI-H322M lung; 15.4% in the assay with HOP-62 NSCLC; 3.8% (active) in the assay on NCI-H460 lung; -17.2% (active) in the assay on HOP-92 NSCLC. The growth in the assay on NCI-H522 lung is -9.19% (active); with A549/ATCC NSCLC, 9.1% (active); with 786-0 renal it was 24.4%; in the assay with COLO 205 colon, 12.6%; in the assay on DU-145 prostate, 30.2%; in the assay with K-562 leukemia, 19%. Besides, the growth is 15.4% with MALME-3M melanoma; 11.9% in the assay with MDA-MB-231 breast; 18.7% in the assay with RXF 393 renal; 29.2% in the assay with SF-268 CNS; -4.67% (active) with SF-295 CNS; -13.4% (active) in the assay with UACC-257 melanoma. For the same compound, the growth with M14 melanoma was 20.3%.

On to `N#CC1=C(N)Oc2c(ccc3ccccc23)C1c1cccs1` (stereo unspecified), for which the growth with NCI-H23 lung was 18%; with NCI-H226 lung, 40.9%; with NCI-H322M lung, 39.1%; in the assay with HOP-62 NSCLC, 25.5%; in the assay on NCI-H460 lung it was 0.254% (active); in the assay with HOP-92 NSCLC, 35.5%. The growth in the assay with NCI-H522 lung was -0.254% (active); in the assay with A549/ATCC NSCLC, 22.5%; in the assay on 786-0 renal, 31.9%; in the assay on COLO 205 colon it was -54.9% (active); with DU-145 prostate, -21.2% (active); in the assay on K-562 leukemia, 0.938% (active). In addition, the growth with MALME-3M melanoma was 36.4%; in the assay on MDA-MB-231 breast, -9.69% (active); in the assay on RXF 393 renal, 8.35% (active); with SF-268 CNS, 9.29% (active); in the assay on SF-295 CNS, 24.7%; in the assay with UACC-257 melanoma, 75.1%. The growth in the assay on M14 melanoma was 17.3%.

In the case of `CCCCCCCCCCCCCCCCCCSC1=CC(=O)C(OC)=C(OC)C1=O`, the growth in the assay with NCI-H23 lung is 89.8%; in the assay with NCI-H226 lung it was 96.7%; in the assay with NCI-H322M lung it was 114%; in the assay with HOP-62 NSCLC, 108%; in the assay on NCI-H460 lung it was 105%; in the assay on HOP-92 NSCLC, 56.5%. Moreover, the growth with NCI-H522 lung was 94.5%; in the assay with A549/ATCC NSCLC, 103%; with 786-0 renal, 120%; in the assay on COLO 205 colon it was 111%; with DU-145 prostate, 113%; with K-562 leukemia it was 82.2%. The growth was 112% in the assay on MALME-3M melanoma; 93.5% in the assay on MDA-MB-231 breast; 97.7% with RXF 393 renal; 110% in the assay on SF-268 CNS; 97.9% with SF-295 CNS; 90.8% in the assay with UACC-257 melanoma. Also, the growth with M14 melanoma is 74.6%.

Turning to `COc1ccc(/C=c2/c(=O)[nH]c3nc4sc(C)c(C)c4c(=O)n23)cc1`, the growth in the assay on NCI-H23 lung was 90.7%; with NCI-H226 lung, 94%; in the assay with NCI-H322M lung, 98.7%; with HOP-62 NSCLC, 100%; in the assay with NCI-H460 lung, 88.3%; in the assay with HOP-92 NSCLC it was 92.6%. In addition, the growth is 74.4% in the assay on NCI-H522 lung; 79.7% in the assay on A549/ATCC NSCLC; 88.1% with 786-0 renal; 111% in the assay with COLO 205 colon; 92.6% in the assay on DU-145 prostate; 81.6% in the assay on K-562 leukemia. Also, the growth is 92.6% with MALME-3M melanoma; 97.3% with MDA-MB-231 breast; 93.7% in the assay with RXF 393 renal; 88.5% in the assay on SF-268 CNS; 92.8% in the assay with SF-539 CNS; 96.2% in the assay on M14 melanoma.

`CN1CCOCCOCCOc2ccccc2NC(=O)c2nc(cnc2N)-c2ccc(cc2)S1(=O)=O`: the growth with NCI-H23 lung is 34.5%; in the assay on NCI-H226 lung, 101%; in the assay on NCI-H322M lung, 36.8%; in the assay with HOP-62 NSCLC it was 92.4%; with NCI-H460 lung it was 34.3%; with HOP-92 NSCLC, 95.5%. The growth is 43.9% in the assay with NCI-H522 lung; 49.8% in the assay on A549/ATCC NSCLC; 18% in the assay with 786-0 renal; 27.9% in the assay on COLO 205 colon; 31.1% in the assay with DU-145 prostate; 15.9% in the assay with K-562 leukemia. In addition, the growth in the assay with MALME-3M melanoma is 55.7%; in the assay on MDA-MB-231 breast, 66.3%; in the assay with RXF 393 renal, 29.9%; with SF-268 CNS it was 63.3%; with SF-295 CNS it was 57.7%; with UACC-257 melanoma, -34.6% (active). Further, in the assay on M14 melanoma, the growth was 26.9%.
